SMN2 splice up: SMN2 splice variant enhancement; HEK293 SMN2-luciferase splicing reporter, luminescence, 30-36 h; Potency, µM (highest dose often 46.1 µM), most hits filed as activators; 210,000 compounds, 2.8% hits; AID 1458; note: nearly all actives have a fitted effect of over 55% in size
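HEK293 cells carry an SMN2 minigene-luciferase reporter in which exon 7 inclusion puts luciferase in frame. Cells were seeded at 2000 cells/well, attached for 10-12 hours, then exposed to compounds for 30-36 hours at 37C before ONE-Glo luminescence.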
NPC1 prom act: activators of NPC1 promoter; Huh7 NPC1 promoter luciferase reporter, 24 h; Potency, µM (top dose mostly 9.22 µM), most hits filed as activators; 320,000 compounds, 2.4% hits; AID 485313; note: nearly all actives have a fitted effect of over 60% in size
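Stably transfected Huh7 (NPC1 promoter→luciferase), 1500 cells/well in Opti-MEM + 10% FBS, 2 h settle, then compound 24 h at 37 °C. Luminescence after 10 min with Amplite reagent.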
FLuc modulator: inhibits or activates purified firefly luciferase, miR-21 counter-screen; P08659; purified FLuc, Km substrates, luminescence inhibition; Potency, µM (series often up to 57.5 µM), actives largely listed as inhibitors; 360,000 compounds, 6.9% hits; note: nearly all actives have a fitted effect of over 55% in size
Target sequence (P08659 whole entry, looked up): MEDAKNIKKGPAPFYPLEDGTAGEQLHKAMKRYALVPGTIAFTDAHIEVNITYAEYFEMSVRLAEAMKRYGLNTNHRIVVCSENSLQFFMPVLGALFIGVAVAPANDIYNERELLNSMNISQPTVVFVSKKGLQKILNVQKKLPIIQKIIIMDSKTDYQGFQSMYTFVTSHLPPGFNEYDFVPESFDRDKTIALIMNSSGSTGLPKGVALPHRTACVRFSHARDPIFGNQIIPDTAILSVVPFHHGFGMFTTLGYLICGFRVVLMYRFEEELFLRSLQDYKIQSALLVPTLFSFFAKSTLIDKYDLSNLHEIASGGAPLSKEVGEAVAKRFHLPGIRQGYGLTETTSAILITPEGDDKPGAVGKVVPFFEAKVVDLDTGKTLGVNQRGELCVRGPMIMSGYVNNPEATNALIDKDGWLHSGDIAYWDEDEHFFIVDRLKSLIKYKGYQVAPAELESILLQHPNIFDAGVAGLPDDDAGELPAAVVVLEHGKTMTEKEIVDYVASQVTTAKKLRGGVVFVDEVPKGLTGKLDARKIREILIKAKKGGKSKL
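Purified P. pyralis luciferase (10nM final) with 10uM D-luciferin and 10uM ATP (Km levels) in 50mM Tris acetate pH 7.5, 10mM Mg acetate, 0.01% Tween-20, 0.05% BSA; qHTS 6-point titration, ~60 µM downward; luminescence read.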
Luc counter: counter-screen: inhibitors of Kinase-Glo firefly luciferase. Kinase-Glo luciferase, ATP luminescence, 8 min. Q27757. 200,000 compounds, 0.28% hits. Potency, µM (titrated, usually from 38.3 µM), hits mostly inhibitors; note: nearly all actives have a fitted effect of over 60% in size
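Light output from Kinase-Glo luciferase with luciferin and 10 uM ATP in 50 mM imidazole pH 7.2, KCl, MgCl2, Tween 20, BSA; compound pin-delivered, 8-min ambient incubation, then luminescence read.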
ELG1 genotox: inducers of genotoxicity in HEK293T ELG1-luciferase cells | HEK293T ELG1-luciferase reporter, luminescence, 16 h | Potency, µM (highest dose often 46 µM), usual class: activators | 330,000 compounds, 1.3% hits | AID 504466; note: nearly all actives have a fitted effect of over 60% in size
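Genotoxic stress is detected as increased luminescence from luciferase-tagged ELG1 in HEK293T cells, measured with ONE-Glo after a 16 hr treatment at 37 °C.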
Rab9 promoter act: activates the Rab9 promoter; Huh7 Rab9 promoter-luciferase reporter, luminescence, 24 h; Potency, µM (doses to about 9.22 µM), most hits filed as activators; 320,000 compounds, 2.8% hits; AID 485297; note: nearly all actives have a fitted effect of over 60% in size
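Huh7 cells stably carrying Rab9 promoter–luciferase reporter, plated 1500 cells/well, compound added after 2 h and incubated 24 h at 37 °C; luciferase luminescence then read after 10 min with detection reagent.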
Each line names hits and unclear results; the compound was inactive in the other large screens. An excerpt weighted towards active compounds, which were near 7.5% of everything screened. Calls come from the whole dose curve; as a rule, active = well fitted curve in the direction sought with a large enough effect; inconclusive = small, poorly fitted or top-dose-only effect, or another doubt; inactive = no such curve, though single readings can be large; an effect the other way counts as inactive or inconclusive.

COc1ccc(CNCCSc2nnnn2-c2ccccc2)c(OC)c1	none (no result: SMN2 splice up, NPC1 prom act, Luc counter, ELG1 genotox, Rab9 promoter act)
COc1ccc(-c2ccc(SCC(=O)c3ccc(F)cc3)nn2)cc1OC	FLuc modulator 13.5µM
COc1ccc(N2Cc3ccc(OC)c(OC)c3C2=O)cc1	NPC1 prom act 2µM, FLuc modulator 4.8µM, ELG1 genotox 10µM, Rab9 promoter act inconclusive (no result: SMN2 splice up, Luc counter)
Fc1c(F)c(F)c(N=Cc2ccc3ncccc3c2)c(F)c1F	FLuc modulator 6.7µM
COC(=O)c1ccccc1NC(=O)CSc1nc2ccccc2nc1Cc1ccc(F)cc1	none (no result: SMN2 splice up, NPC1 prom act, Luc counter, ELG1 genotox, Rab9 promoter act)
COc1ccc(-n2nc(C(=O)NCC(=O)NC(C)C)c3ccccc3c2=O)cc1	none (no result: SMN2 splice up, Luc counter)
O=C(/C=C/c1ccco1)Nc1ccc(Oc2ccc(Cl)cc2)cc1	none
O=C(Nc1ccc(C(=O)OCc2cc(=O)n3nc(C4CC4)sc3n2)cc1)c1cccc(F)c1	none (no result: SMN2 splice up, NPC1 prom act, Luc counter, ELG1 genotox, Rab9 promoter act)
COc1ccc2c(c1)c1c(c(=O)n(CCc3ccccc3)c(=O)n1Cc1ccccc1)n2C	none (no result: SMN2 splice up, NPC1 prom act, Luc counter, ELG1 genotox, Rab9 promoter act)
Cc1ccc(-c2nsc3c(N4CCC(C(N)=O)CC4)ncnc23)cc1	NPC1 prom act 1.6µM, FLuc modulator 1.5µM, ELG1 genotox inconclusive, Rab9 promoter act 2.8µM
CCC(=O)C1=C(c2ccc(F)cc2)N(C(=O)CC)n2cnnc2S1	none (no result: SMN2 splice up, NPC1 prom act, Luc counter, ELG1 genotox, Rab9 promoter act)
COc1ccc(-c2csc(-c3ccc(C(=O)O)cc3)n2)cc1	SMN2 splice up 2µM, NPC1 prom act 0.316µM, FLuc modulator 0.953µM, Rab9 promoter act 0.126µM
COCCNC(=S)NC(=O)c1ccc(C(C)(C)C)cc1	SMN2 splice up inconclusive, FLuc modulator 13µM, ELG1 genotox inconclusive, Rab9 promoter act inconclusive
CCC(N=c1cc(-c2ccc(OC)c(OC)c2)oc2ccc(C)cc12)C(=O)O (stereo not given)	none
COCCn1c(C)cc(C(=O)Cn2nc(C(=O)O)c3ccccc3c2=O)c1C	FLuc modulator 1.2µM, ELG1 genotox 8.2µM, Rab9 promoter act inconclusive

Compound activity from PubChem BioAssay.
